One sequence from article PMC7862700, “An all-to-all approach to the identification of sequence-specific readers for epigenetic DNA modifications on cytosine” can be followed below.

Common to all, as to assay: DAPPL (digital affinity profiling via proximity ligation, sequencing); 10 mM Tris-HCl pH 7.5, 50 mM NaCl, 1 mM DTT, 4% glycerol, room temperature, 30 min; GST-TFs on glutathione beads, 16-mer random dsDNA library, 0.1% formaldehyde crosslink after washing; high values mean tight binding
In one assay the target is T1, FLI1 (Homo sapiens, UniProt Q01543 1-452).
T1 sequence: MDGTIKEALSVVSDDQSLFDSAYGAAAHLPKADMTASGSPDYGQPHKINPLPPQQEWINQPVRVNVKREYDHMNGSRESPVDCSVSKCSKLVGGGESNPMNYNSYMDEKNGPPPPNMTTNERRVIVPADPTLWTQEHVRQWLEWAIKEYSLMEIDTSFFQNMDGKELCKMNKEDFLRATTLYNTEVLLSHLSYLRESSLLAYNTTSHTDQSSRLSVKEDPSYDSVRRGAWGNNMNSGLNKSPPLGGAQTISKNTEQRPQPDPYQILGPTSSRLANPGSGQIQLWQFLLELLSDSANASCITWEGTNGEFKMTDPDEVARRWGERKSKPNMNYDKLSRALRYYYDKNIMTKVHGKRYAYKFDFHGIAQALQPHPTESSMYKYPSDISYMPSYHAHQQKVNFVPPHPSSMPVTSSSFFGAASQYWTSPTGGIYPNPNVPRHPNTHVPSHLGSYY
To be noted: protein: recombinant; tags: N-terminal GST; dsDNA, one strand shown. In a few lines: (§1)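 The binding signal reported is, for every hexamer, its read frequency for a factor over its read frequency for the tag-only sample. Reads came from pools of yeast-expressed, GST-fused human transcription factors on glutathione beads, barcoded with DNA and mixed with that sample, which were incubated with 200 nmole of a random double-stranded 16-mer DNA library in Tris/NaCl/DTT/glycerol buffer at room temperature for 30 min. After washing, the pools were crosslinked with 0.1% formaldehyde, proximity-ligated with BsaI/T4 ligase for 1 h at 37 °C, PCR-amplified and sequenced on an Illumina NextSeq500.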

The target of the next assay is T2, ELK1 (Homo sapiens, UniProt P19419 1-428).
T2 sequence: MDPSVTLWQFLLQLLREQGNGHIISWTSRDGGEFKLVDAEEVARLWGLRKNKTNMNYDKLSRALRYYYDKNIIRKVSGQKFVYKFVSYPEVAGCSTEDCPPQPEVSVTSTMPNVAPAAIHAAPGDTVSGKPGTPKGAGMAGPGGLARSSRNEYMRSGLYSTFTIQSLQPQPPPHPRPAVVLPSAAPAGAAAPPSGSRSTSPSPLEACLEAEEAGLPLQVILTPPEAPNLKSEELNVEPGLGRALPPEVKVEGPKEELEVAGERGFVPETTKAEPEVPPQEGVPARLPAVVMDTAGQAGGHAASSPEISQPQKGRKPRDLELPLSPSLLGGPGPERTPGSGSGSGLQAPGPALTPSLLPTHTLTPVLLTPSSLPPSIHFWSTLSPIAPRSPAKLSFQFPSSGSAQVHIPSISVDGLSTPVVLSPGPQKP
To be noted: protein: recombinant; tags: N-terminal GST; dsDNA, one strand shown. In short, it runs like this:
as §1

The target of a further assay is T3, GABPA (Homo sapiens, UniProt Q06546 1-454).
T3 sequence: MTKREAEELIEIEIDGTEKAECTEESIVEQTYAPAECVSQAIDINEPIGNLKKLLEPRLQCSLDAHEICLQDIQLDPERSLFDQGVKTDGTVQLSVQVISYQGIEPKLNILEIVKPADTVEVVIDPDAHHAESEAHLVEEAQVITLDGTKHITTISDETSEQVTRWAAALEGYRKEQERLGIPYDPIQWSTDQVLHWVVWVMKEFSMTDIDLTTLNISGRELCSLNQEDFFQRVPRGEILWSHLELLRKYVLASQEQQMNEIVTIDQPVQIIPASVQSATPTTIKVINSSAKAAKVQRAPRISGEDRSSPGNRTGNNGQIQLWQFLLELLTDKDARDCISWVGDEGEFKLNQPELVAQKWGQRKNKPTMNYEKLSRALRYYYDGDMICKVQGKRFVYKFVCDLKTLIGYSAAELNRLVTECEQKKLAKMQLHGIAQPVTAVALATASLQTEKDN
To be noted: protein: recombinant; tags: N-terminal GST; dsDNA, one strand shown. In short, it runs like this: as §1

The target in the next assay is T4, ERG (Homo sapiens, UniProt P11308 1-479).
T4 sequence: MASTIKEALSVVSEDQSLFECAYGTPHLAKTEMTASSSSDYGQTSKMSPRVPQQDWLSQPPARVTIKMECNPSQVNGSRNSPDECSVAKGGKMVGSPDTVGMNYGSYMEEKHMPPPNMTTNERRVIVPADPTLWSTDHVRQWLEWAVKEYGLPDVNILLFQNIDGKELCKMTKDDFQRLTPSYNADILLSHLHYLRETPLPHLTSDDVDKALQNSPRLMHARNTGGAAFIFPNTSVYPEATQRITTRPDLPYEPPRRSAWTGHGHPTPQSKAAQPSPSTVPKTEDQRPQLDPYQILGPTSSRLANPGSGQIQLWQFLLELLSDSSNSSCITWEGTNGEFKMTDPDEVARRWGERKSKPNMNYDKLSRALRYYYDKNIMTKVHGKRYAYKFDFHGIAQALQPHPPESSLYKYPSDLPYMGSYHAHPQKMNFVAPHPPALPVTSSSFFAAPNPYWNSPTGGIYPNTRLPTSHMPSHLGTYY
The note with it: protein: recombinant; tags: N-terminal GST; dsDNA, one strand shown. In short, it runs like this: as §1

Another assay concerns the target ELF1 (Homo sapiens, UniProt P32519 1-619). The note with it: protein: recombinant; tags: N-terminal GST; dsDNA, one strand shown. In short, it runs like this: as §1
A further assay concerns the target T5, EHF (Homo sapiens, UniProt Q9NZC4 1-300).
T5 sequence: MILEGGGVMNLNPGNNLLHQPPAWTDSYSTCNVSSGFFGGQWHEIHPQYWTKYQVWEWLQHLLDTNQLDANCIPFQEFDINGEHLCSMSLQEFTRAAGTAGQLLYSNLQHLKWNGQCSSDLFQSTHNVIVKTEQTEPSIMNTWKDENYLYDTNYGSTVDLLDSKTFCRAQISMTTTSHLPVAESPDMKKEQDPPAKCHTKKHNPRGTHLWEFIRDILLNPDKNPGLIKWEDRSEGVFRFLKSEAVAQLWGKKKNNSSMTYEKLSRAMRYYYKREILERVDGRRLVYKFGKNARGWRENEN
To be noted: protein: recombinant; tags: N-terminal GST; dsDNA, one strand shown. In short, it runs like this:
as §1

The target in another assay is SPI1 (Homo sapiens, UniProt P17947 1-270). The note with it: protein: recombinant; tags: N-terminal GST; dsDNA, one strand shown. In a few lines: as §1
The target of a further assay is SPIB (Homo sapiens, UniProt Q01892 1-262). To be noted: protein: recombinant; tags: N-terminal GST; dsDNA, one strand shown. In a few lines: as §1
SPIB, sequence (Q01892 whole entry): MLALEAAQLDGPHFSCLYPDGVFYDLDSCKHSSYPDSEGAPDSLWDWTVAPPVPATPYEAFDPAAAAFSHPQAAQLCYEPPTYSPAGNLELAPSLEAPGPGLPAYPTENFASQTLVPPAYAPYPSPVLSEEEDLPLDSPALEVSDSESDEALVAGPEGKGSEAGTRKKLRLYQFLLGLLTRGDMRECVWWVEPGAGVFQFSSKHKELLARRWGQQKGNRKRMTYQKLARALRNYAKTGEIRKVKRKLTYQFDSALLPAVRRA
In another assay the target is T6, ELK3 (Homo sapiens, UniProt P41970 1-407).
T6 sequence: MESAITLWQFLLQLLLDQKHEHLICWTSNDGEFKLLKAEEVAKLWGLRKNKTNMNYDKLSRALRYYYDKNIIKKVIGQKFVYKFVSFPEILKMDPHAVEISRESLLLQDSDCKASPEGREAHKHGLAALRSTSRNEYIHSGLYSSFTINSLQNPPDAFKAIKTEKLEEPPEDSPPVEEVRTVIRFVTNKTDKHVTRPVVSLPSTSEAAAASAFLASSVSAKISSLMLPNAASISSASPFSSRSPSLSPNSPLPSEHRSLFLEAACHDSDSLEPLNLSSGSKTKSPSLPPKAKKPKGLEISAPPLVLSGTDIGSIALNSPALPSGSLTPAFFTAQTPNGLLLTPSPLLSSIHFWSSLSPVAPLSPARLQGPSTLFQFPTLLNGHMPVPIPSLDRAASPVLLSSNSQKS
To be noted: protein: recombinant; tags: N-terminal GST; dsDNA, one strand shown. In a few lines: as §1

The next assay concerns the target T7, FEV (Homo sapiens, UniProt Q99581 1-238).
T7 sequence: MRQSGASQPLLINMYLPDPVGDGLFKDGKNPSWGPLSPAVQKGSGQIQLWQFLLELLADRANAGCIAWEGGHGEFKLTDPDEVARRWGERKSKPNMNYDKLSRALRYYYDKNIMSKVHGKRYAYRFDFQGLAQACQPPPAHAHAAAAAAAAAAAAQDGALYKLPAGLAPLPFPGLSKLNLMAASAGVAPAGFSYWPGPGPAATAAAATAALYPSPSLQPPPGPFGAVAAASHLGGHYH
The note with it: protein: recombinant; tags: N-terminal GST; dsDNA, one strand shown. In short, it runs like this: as §1

A further assay has as its target ETV5 (Homo sapiens, UniProt P41161 1-510). To be noted: protein: recombinant; tags: N-terminal GST; dsDNA, one strand shown. In short, it runs like this:
as §1

The target in another assay is HSF1 (Homo sapiens, UniProt Q00613 1-529). The note with it: protein: recombinant; tags: N-terminal GST; chain copies: 3; dsDNA, one strand shown. In a few lines:
as §1

A further assay concerns the target T8, SPIC (Homo sapiens, UniProt Q8N5J4 1-248).
T8 sequence: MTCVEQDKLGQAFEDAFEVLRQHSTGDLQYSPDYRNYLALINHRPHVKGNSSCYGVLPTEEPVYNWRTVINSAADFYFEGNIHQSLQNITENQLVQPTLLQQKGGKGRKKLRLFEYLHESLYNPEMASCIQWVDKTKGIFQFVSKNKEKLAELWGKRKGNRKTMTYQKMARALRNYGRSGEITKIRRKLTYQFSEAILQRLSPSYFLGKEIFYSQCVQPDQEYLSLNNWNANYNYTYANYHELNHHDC
To be noted: protein: recombinant; tags: N-terminal GST; dsDNA, one strand shown. In a few lines:
as §1

The target in the next assay is ELF4 (Homo sapiens, UniProt Q99607 1-663). To be noted: protein: recombinant; tags: N-terminal GST; dsDNA, one strand shown. In short, it runs like this:
as §1

The target in a further assay is T9, ELK4 (Homo sapiens, UniProt P28324-2 1-405).
T9 sequence: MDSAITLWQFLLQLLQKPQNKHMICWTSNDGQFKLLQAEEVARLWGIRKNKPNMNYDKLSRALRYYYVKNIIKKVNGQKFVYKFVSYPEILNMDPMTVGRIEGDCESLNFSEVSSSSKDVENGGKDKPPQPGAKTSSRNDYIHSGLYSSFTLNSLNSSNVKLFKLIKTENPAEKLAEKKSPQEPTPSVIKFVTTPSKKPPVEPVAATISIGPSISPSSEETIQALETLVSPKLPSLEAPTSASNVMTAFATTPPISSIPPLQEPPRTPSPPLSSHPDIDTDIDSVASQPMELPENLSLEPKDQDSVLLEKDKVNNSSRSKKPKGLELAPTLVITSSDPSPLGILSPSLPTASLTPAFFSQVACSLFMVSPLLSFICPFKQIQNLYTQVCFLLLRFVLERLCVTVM
The note with it: protein: recombinant; tags: N-terminal GST; dsDNA, one strand shown. In a few lines:
as §1

For another assay, the target named is T10, ETV2 (Homo sapiens, UniProt O00321 1-342).
T10 sequence: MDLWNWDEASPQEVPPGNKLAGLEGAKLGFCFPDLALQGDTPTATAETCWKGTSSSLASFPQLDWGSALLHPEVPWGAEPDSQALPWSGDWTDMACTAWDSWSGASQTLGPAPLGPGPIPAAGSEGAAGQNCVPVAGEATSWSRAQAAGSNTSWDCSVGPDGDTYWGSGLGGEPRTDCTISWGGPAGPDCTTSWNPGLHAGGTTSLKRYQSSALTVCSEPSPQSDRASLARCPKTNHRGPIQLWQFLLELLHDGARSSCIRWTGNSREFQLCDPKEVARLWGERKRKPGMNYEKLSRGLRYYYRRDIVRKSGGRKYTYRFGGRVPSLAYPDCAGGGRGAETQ
To be noted: protein: recombinant; tags: N-terminal GST; dsDNA, one strand shown. In a few lines: as §1

For another assay, the target named is T11, ELF3 (Homo sapiens, UniProt P78545 1-371).
T11 sequence: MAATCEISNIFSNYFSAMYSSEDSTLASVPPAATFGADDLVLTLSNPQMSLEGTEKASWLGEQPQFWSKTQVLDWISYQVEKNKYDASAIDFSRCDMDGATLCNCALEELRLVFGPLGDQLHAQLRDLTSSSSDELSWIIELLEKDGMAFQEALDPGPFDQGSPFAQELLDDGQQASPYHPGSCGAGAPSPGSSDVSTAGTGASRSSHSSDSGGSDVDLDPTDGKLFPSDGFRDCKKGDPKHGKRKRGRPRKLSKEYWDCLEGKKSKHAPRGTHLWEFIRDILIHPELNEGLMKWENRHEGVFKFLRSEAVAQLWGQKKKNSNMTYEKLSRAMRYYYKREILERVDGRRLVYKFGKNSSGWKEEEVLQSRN
To be noted: protein: recombinant; tags: N-terminal GST; dsDNA, one strand shown. In short, it runs like this:
as §1

Another assay deals with CRX (Homo sapiens, UniProt O43186 1-299). To be noted: protein: recombinant; tags: N-terminal GST; dsDNA, one strand shown. In a few lines: as §1
CRX, sequence (O43186 whole entry): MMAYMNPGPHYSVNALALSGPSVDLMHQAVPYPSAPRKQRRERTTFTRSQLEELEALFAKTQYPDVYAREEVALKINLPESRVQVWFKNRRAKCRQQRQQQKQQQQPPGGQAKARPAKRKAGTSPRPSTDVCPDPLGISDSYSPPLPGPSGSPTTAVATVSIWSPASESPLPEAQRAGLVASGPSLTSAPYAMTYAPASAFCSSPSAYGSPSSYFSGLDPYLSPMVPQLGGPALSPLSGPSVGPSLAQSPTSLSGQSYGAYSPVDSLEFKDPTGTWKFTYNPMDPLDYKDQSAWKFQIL
The target of another assay is ETV1 (Homo sapiens, UniProt P50549 1-477). To be noted: protein: recombinant; tags: N-terminal GST; dsDNA, one strand shown. In short, it runs like this: as §1
ETV1, sequence (P50549 whole entry): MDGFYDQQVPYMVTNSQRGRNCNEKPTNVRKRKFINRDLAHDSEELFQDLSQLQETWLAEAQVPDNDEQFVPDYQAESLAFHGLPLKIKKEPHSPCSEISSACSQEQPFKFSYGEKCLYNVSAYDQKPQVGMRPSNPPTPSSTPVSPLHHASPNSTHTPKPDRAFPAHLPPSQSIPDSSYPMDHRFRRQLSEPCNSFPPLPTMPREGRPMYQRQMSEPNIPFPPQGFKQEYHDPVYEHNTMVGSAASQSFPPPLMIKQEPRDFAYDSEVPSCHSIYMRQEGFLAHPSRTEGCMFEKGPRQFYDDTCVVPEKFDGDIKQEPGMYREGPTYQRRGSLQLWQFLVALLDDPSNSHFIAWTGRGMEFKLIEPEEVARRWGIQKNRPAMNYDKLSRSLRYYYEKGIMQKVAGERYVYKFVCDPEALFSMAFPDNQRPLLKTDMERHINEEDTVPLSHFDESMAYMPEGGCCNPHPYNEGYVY

ELF4, sequence (Q99607 whole entry): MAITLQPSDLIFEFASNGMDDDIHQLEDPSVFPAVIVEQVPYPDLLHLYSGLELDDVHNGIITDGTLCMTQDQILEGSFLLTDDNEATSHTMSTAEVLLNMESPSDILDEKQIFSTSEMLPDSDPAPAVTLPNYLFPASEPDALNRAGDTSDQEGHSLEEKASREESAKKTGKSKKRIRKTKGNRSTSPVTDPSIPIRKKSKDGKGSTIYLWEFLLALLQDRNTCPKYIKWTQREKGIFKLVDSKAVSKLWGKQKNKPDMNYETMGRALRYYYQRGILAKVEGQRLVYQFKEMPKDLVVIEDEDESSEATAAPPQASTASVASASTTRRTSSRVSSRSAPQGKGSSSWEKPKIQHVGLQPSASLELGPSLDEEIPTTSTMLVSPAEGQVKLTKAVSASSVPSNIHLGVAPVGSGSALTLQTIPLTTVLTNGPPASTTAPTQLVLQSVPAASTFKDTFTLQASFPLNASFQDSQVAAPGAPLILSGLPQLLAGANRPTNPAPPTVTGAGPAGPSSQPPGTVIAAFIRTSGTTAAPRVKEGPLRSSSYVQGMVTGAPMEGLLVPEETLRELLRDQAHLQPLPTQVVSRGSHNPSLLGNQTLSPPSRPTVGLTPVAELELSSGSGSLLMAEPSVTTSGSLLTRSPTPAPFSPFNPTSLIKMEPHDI
ETV5, sequence (P41161 whole entry): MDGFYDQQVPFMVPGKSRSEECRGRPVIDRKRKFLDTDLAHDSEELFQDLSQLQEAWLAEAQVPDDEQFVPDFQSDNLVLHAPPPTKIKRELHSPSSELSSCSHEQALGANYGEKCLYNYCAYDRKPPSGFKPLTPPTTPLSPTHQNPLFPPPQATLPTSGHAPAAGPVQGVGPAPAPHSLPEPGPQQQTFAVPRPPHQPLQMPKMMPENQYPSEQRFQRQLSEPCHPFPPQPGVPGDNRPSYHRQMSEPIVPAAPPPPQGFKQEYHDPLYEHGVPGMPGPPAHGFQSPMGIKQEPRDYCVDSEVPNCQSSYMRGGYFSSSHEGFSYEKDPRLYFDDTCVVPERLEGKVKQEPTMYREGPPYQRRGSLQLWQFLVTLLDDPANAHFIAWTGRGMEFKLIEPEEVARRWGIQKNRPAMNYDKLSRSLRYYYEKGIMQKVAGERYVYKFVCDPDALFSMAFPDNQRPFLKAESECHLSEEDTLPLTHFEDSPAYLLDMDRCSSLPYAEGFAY
ELF1, sequence (P32519 whole entry): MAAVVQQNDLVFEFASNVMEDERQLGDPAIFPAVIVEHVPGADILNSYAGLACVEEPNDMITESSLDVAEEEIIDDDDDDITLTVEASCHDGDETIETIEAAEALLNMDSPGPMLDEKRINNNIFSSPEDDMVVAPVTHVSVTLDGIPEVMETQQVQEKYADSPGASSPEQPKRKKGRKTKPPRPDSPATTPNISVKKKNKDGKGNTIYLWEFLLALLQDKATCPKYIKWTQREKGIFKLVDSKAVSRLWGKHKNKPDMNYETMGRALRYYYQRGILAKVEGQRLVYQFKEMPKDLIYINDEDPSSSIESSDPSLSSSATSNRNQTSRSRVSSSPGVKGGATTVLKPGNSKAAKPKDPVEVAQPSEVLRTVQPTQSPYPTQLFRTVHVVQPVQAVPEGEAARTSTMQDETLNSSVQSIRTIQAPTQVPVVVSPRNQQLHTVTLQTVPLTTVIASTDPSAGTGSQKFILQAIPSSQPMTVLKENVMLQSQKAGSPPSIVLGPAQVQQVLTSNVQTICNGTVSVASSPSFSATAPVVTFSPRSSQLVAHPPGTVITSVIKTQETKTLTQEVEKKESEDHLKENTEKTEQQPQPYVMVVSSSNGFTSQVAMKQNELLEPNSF
HSF1, sequence (Q00613 whole entry): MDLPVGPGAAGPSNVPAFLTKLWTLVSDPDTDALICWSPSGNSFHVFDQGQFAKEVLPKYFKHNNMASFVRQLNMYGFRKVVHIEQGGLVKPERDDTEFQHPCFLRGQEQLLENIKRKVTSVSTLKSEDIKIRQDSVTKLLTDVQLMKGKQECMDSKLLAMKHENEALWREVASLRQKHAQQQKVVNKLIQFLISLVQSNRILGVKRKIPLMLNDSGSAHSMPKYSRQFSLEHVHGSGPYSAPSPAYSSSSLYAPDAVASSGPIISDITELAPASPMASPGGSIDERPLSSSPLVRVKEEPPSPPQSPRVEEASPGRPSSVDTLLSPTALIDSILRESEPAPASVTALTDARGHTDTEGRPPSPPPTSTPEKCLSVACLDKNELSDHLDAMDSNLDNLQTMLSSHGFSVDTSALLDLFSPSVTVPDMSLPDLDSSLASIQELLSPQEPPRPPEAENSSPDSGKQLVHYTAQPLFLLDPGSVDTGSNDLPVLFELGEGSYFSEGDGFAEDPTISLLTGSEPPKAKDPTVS

As to TTGATC, the binding signal with FLI1 is 1.21 fold enrichment (6-mer frequency, TF over GST control); with ELK1, 1.22 fold enrichment (6-mer frequency, TF over GST control); with GABPA it was 1.21 fold enrichment (6-mer frequency, TF over GST control); with ERG it was 1.19 fold enrichment (6-mer frequency, TF over GST control); with ELF1, 1.21 fold enrichment (6-mer frequency, TF over GST control); with EHF, 1.12 fold enrichment (6-mer frequency, TF over GST control). The binding signal is 1.23 fold enrichment (6-mer frequency, TF over GST control) with SPI1; 1.3 fold enrichment (6-mer frequency, TF over GST control) in the assay with SPIB; 1.26 fold enrichment (6-mer frequency, TF over GST control) in the assay with ELK3; 1.17 fold enrichment (6-mer frequency, TF over GST control) in the assay with FEV; 1.26 fold enrichment (6-mer frequency, TF over GST control) with ETV5; 1.48 fold enrichment (6-mer frequency, TF over GST control) with HSF1. Further, the binding signal is 1.25 fold enrichment (6-mer frequency, TF over GST control) in the assay with SPIC; 1.14 fold enrichment (6-mer frequency, TF over GST control) with ELF4; 1.14 fold enrichment (6-mer frequency, TF over GST control) with ELK4; 1.09 fold enrichment (6-mer frequency, TF over GST control) with ETV2; 1.01 fold enrichment (6-mer frequency, TF over GST control) in the assay with ELF3; 1.71 fold enrichment (6-mer frequency, TF over GST control) with CRX. The binding signal with ETV1 was 1.15 fold enrichment (6-mer frequency, TF over GST control).
